PubChem BioAssay AID1490 (National Center for Advancing Translational Sciences (NCATS), 2009)
Screen size: about 310,000 compounds; about 11,000 (3.5%) were called active. About 4% were inconclusive and are not listed. The sample holds actives, similar compounds and a random draw of the others, so the mix is not that of the screen. The call rests on the fitted dose curve; in most records, active means well fitted inhibition curve with a large enough effect; inconclusive means small, poorly fitted or top-dose-only effect, or another doubt; inactive means no such curve, though single readings can be large or run the other way. Non-standard residues stand in square brackets, D forms with d. Residues, ends and D or L forms follow the SMILES beside them. ξ: configuration not given here. *: point of attachment. Cbz = O=C(OCc1ccccc1)*; ξL = CC(C)CC(N)C(=O)O; ξP = O=C(O)C1CCCN1
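Further: the enzyme is Sfp with the accession as filed and its product quenches rhodamine fluorescence.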
Potency means the concentration at half of the fitted maximal effect.
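Wherever largest response in the series, negative = inhibition is given: 0% = enzyme reaction without inhibitor and -100% = no enzyme wells.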

The compounds below were run against 4'-phosphopantetheinyl transferase ffp (Bacillus subtilis) (UniProt Q9F4F7) (assay: qHTS Assay for Inhibitors of Bacillus subtilis Sfp phosphopantetheinyl transferase (PPTase)). Settings: Biochemical Sfp PPTase activity.
From the text: Assay Submitter: Michael Burkart, University of California, San Diego
Screening Center PI: Austin, C.P.
Screening Center: NIH Chemical Genomics Center [NCGC]
The covalent attachment of a phosphopantetheinyl (4'-PP) arm to a variety of synthases and other proteins is a key posttranslational protein modification. The 4'-PP is installed on the proteins post-translationally from coenzyme A (CoA) on a conserved serine residue by action of phosphopantetheinyl transferase (PPTase) enzymes. Phosphopantetheinylation is essential for synthase activity, and removal of the PPTase gene precludes natural product synthesis in microorganisms, or in the case of fatty acid biosynthesis, renders the organism unviable. PPTase enzymes belong to a distinct structural superfamily. Within bacteria, these enzymes are grouped into two classes based upon primary structure, the AcpS-Type and Sfp-Type PPTases.
Sfp-type PPTases, corresponding to an activator of surfactin production in Bacillus subtilis, are responsible for modifying type I polyketide and nonribosomal peptide synthases of prokaryotes. Sfp-type PPTases are responsible for the activation of a variety of pathogen-associated virulence factors. Among these compounds are toxins such as mycolactone from Mycobacterium ulcerans, siderophores such as vibriobactin from Vibrio cholerae or mycobactin from Mycobacterium tuberculosis, as well as the mycolic acids which form the waxy cell wall of Mycobacteria. The biosyntheses of these natural products are considered attractive targets for drug design.
In search of small molecule Sfp-PPTase inhibitors, a fluorescence quenching assay was developed for detection of Bacillus subtilis Sfp-PPTase enzymatic activity in a miniaturized high-throughput format. The consensus ybbr acceptor peptide […] was N-terminally labeled with Black Hole Quencher-2 (BHQ-2) and used in combination with rhodamine-labeled coenzyme A as a co-substrate.
Inhibition of Sfp-PPTase was detected by recording the fluorescence intensity change over a 30-minute reaction period at a 525 nm excitation and 598 nm emission. Reagents were supplied by Michael Burkart and Timothy Foley, University of California at San Diego.
This BioAssay deposition is for validation of the developed Sfp-PPtase assay.
Assay Buffer: 50 mM Hepes-Na pH 7.6, 10 mM MgCl2, 0.01% Nonidet P-40, and 0.01% BSA.
3 uL of Sfp-PPTase enzyme (final concentration 15 nM) and 1 uL of substrate mixture (final concentration for rhodamine-CoA and BHQ-2-YbbR 5 uM and 12.5 uM, respectively) dispensed in columns 1, 2, 5 - 48. Columns 1 and 2 used to generate neutral control (uninhibited reaction)
Three uL of reagents, consisting of buffer (in columns 3 and 4 as negative control) and Sfp-PPTase (in columns 1, 2, 5 - 48) were dispensed into 1,536-well Greiner black solid bottom plate. Compounds (23 nL) were transferred via Kalypsys pintool equipped with 1,536-pin array. The plate was incubated for 15 min at room temperature, followed by the addition of 1 uL substrate to start the reaction. The plate was then centrifuged at 1000 rpm for 15 seconds, and the fluorescence intensity recorded on a ViewLux High-throughput CCD imager (Perkin-Elmer) using standard BODIPY optics (525 nm excitation and 598 nm emission). The plate was then incubated for 30 minutes, and a second read on the ViewLux was performed. The fluorescence intensity difference over the 30-minute period was used to calculate the respective reaction rate for each well.
`CC(C)CC(NC(=O)C1CCCN1C(=O)[C@@H](C)NC(=O)OCc1ccccc1)C(=O)NCC(N)=O` (some centres undefined) (Cbz-[dA][ξP][ξL]G-NH2) was tested, and the largest response in the series, negative = inhibition was 4.6% (inactive). With `CCOC(=O)c1c(NC(=S)Nc2ccccc2C)sc2c1CCC2` the largest response in the series, negative = inhibition was -14.6% (inactive). `CNc1ccc(NC(C)=O)cc1[N+](=O)[O-]` was tested, and the largest response in the series, negative = inhibition was 18.8% (inactive). With `O=C(N/C(=C\c1ccc([N+](=O)[O-])cc1)C(=O)N1CCOCC1)c1cccc(Br)c1` the largest response in the series, negative = inhibition was 3.86% (inactive). In the case of `COc1cc(-c2c(-c3ccc4c(c3)OCO4)noc2C)ccc1F`, the largest response in the series, negative = inhibition is reported as -12.4% (inactive). For `Nc1ccccc1SCc1cc([N+](=O)[O-])cc2c1OCOC2`, the largest response in the series, negative = inhibition was -29.9% (inactive). For `Cn1nccc1/C=N\NC(=O)c1ccc(Cl)cc1`, the largest response in the series, negative = inhibition was 9.85% (inactive). `COc1ccccc1N1CCN(C(=O)CCS(=O)(=O)c2ccc3c(c2)NC(=O)C(C)S3)CC1` (centres undefined) was tested, and the largest response in the series, negative = inhibition was 0.999% (inactive). For `COc1cc(/C=C/C(=O)O)cc(S(=O)(=O)Nc2ccccc2C(=O)NCCc2ccccc2)c1OC`, the largest response in the series, negative = inhibition was 13.6% (inactive). `C[N+](C)(C)CCNC(=O)c1cc[n+](Cc2ccccc2)c(/C=N/O)c1` was tested, and the largest response in the series, negative = inhibition was 3.04% (inactive). With `Cc1ccc(-c2nc(C#N)c(NCCCn3ccnc3)o2)cc1` the largest response in the series, negative = inhibition was -4.22% (inactive). For `O=C(O)CC1=C(Nc2ccccc2)C(=O)N(c2ccccc2)C1c1ccc(Cl)cc1` (centres undefined), the largest response in the series, negative = inhibition was 18.5% (inactive). `Cc1nnc(NCCO)c2ccccc12` was tested, and the largest response in the series, negative = inhibition was 13.5% (inactive). In the case of `COc1cccc(NC(=S)NCc2ccco2)c1`, the largest response in the series, negative = inhibition is reported as 16.1% (inactive). In the case of `Cn1c(=O)c2c(SCC(=O)NCC3CCCO3)nc(CC(C)(C)C)nc2n(C)c1=O` (centres undefined), the largest response in the series, negative = inhibition is reported as -16% (inactive). `CC(C)C(C)NC(=O)COc1nc2ccccc2nc1N(C)C1CCCCC1` (centres undefined) was tested, and the largest response in the series, negative = inhibition was -0.152% (inactive). For `O=S(=O)(c1ccccc1)c1nc(Cc2ccccc2)oc1N1CCOCC1`, the Potency was 44.7 µM (active). `Cc1cc(C)c(NC(=O)CN2CCCCCC2)c(C)c1` was tested, and the largest response in the series, negative = inhibition was -2.37% (inactive). In the case of `O=C(COC(=O)Cc1ccc(F)cc1)Nc1cc(S(=O)(=O)N2CCOCC2)ccc1N1CCCC1`, the largest response in the series, negative = inhibition is reported as 11.4% (inactive). In the case of `COC(=O)/C=C\C(=O)Nc1cccc([N+](=O)[O-])c1`, the Potency is reported as 3.55 µM (active). For `C[C@@H]1O[C@@H](OC[C@H]2O[C@@H](Oc3cc(O)c4c(c3)O[C@H](c3ccc(O)c(O)c3)CC4=O)[C@H](O)[C@@H](O)[C@@H]2O)[C@H](O)[C@H](O)[C@H]1O`, the largest response in the series, negative = inhibition was 2.86% (inactive). For `COc1ccc(OCc2cc(C(=O)N3CCCC3)no2)c2ccccc12`, the largest response in the series, negative = inhibition was -21.1% (inactive). With `CC(=O)c1cc2c(cc1NC(=O)Cn1nc(-c3ccc(F)cc3)ccc1=O)OCO2` the largest response in the series, negative = inhibition was 8.25% (inactive). With `O=C(c1cccnc1)N(c1cc2sc(=O)oc2c2ccccc12)S(=O)(=O)c1ccccc1` the Potency was 3.98 µM (active). `Cn1c(SCC(=O)N2CCCC2)nnc1-c1cccs1` was tested, and the largest response in the series, negative = inhibition was 5.11% (inactive). For `CC(C)NC(=O)C(=O)N/N=C/c1ccco1`, the largest response in the series, negative = inhibition was 13% (inactive). `Cc1ccc(CNC(=O)[C@@H](NC(=O)Cc2ccccc2)C(C)C)cc1` was tested, and the largest response in the series, negative = inhibition was 19.7% (inactive). In the case of `CCOC(=O)c1c(NC(=S)NC)sc2c1CCCC2`, the largest response in the series, negative = inhibition is reported as 7.02% (inactive). With `Oc1c(C(c2ccco2)N2CCC3(CC2)OCCO3)sc2ncnn12` (centres undefined) the Potency was 28.2 µM (active). `CCOc1ccc(S(=O)(=O)NCC2CCCO2)cc1` (centres undefined) was tested, and the largest response in the series, negative = inhibition was 12.6% (inactive). `COc1ccc(-n2cnnc2SCC(=O)Nc2cccc(S(N)(=O)=O)c2)cc1` was tested, and the largest response in the series, negative = inhibition was 3.4% (inactive). For `NC(=O)CC[C@@H]1NC(=O)[C@H](CO)NC(=O)c2cc([N+](=O)[O-])cc(I)c2NCC[C@@H](C(N)=O)NC1=O`, the largest response in the series, negative = inhibition was -7.09% (inactive). In the case of `Cc1cccc(C)c1NC(=O)NC1=CCCN1C`, the largest response in the series, negative = inhibition is reported as 20.1% (inactive). In the case of `COc1ccc(C2/C(=C(/O)c3ccc4c(c3)CC(C)O4)C(=O)C(=O)N2Cc2ccncc2)cc1` (centres undefined), the largest response in the series, negative = inhibition is reported as -0.196% (inactive). `O=C1C=C(c2ccc(Cl)cc2)C(=O)N1Nc1ccccc1` was tested, and the Potency was 10 µM (active). With `CCC1S/C(=N/N=C/c2ccco2)NC1=O` (centres undefined) the largest response in the series, negative = inhibition was 3.46% (inactive). For `Oc1ccc(-c2onc3ccc(Cl)cc23)cc1`, the Potency was 22.4 µM (active). In the case of `C[C@H](NC(=O)OC(C)(C)C)c1nnc(SCC(=O)Nc2ccc(Br)cc2)o1`, the largest response in the series, negative = inhibition is reported as 20% (inactive). With `NC(=O)CC(NC(=O)Cc1ccc(Br)cc1)c1ccc(NC2CC3CCC2C3)c([N+](=O)[O-])c1` (centres undefined) the largest response in the series, negative = inhibition was 15.4% (inactive). With `S=C(NCc1ccc2c(c1)OCO2)NCc1ccco1` the Potency was 39.8 µM (active). `CC(=O)c1ccc(N2CCN(C(=O)C3CCN(S(=O)(=O)c4ccc5c(c4)CC(C)N5C(=O)C4CC4)CC3)CC2)cc1` (centres undefined) was tested, and the largest response in the series, negative = inhibition was -0.0372% (inactive). `COc1ccc(N(Cc2cc3ccc(C)cc3[nH]c2=O)S(=O)(=O)c2ccccc2)cc1` was tested, and the largest response in the series, negative = inhibition was 6.39% (inactive). For `CCOc1ccc(C(=O)CCN2CCOCC2)cc1`, the largest response in the series, negative = inhibition was -10.8% (inactive). `CC(=O)c1ccc(NC(=O)c2ccc(-n3cncn3)c([N+](=O)[O-])c2)cc1` was tested, and the largest response in the series, negative = inhibition was -0.369% (inactive). In the case of `Cc1noc(C)c1CCC(=O)N1CCCC(CO)(Cc2ccccc2)C1` (centres undefined), the largest response in the series, negative = inhibition is reported as -6.98% (inactive). In the case of `COc1ccc(NC(=S)N2CCCC(CO)C2)c(OC)c1` (centres undefined), the largest response in the series, negative = inhibition is reported as -15.1% (inactive). With `CCOc1cccc(/C=N/N2C(=O)CSC2=S)c1O` the Potency was 10 µM (active). `COc1ccc(C)cc1NC(=O)NCCCCc1ccccc1` was tested, and the largest response in the series, negative = inhibition was -4.5% (inactive). With `O=C(Nc1ccccc1Cl)O/N=C(/c1ccccc1)c1ccccn1` the Potency was 79.4 µM (active). In the case of `CCCCCCCCCCOC(=O)Cn1c(COc2cccc(OC)c2)[n+](C)c2ccccc21`, the Potency is reported as 44.7 µM (active). In the case of `S=c1ccc2ccccc2[nH]1`, the largest response in the series, negative = inhibition is reported as -21.1% (inactive). For `O=c1oc(-c2ccco2)nc2sc3c(c12)CCCCC3`, the largest response in the series, negative = inhibition was 2.61% (inactive). For `CC(=N\NC(=O)c1cc(Br)ccc1O)/C(=N/O)C(=O)Nc1ccccc1`, the largest response in the series, negative = inhibition was 16.6% (inactive). For `Cc1cc(C)c2c(-c3ccc(F)cc3)c(C#N)c(=O)n(C)c2n1`, the largest response in the series, negative = inhibition was 10.3% (inactive).
